Values joined by “and” are separate entries in the source; they are usually repeats but may differ in a detail not shown here. Equal entries are not always repeated. Hit rate of the full screen: of about 5,500 compounds, about 2,000 (36%) were called active. Another 18% or so got no clear call; they are omitted. No stated cut-off is given here; in the data, active means normalized growth mostly below about 0.91 (no sharp cut-off); inconclusive means no clear call, values can overlap the other calls; inactive means mostly above about 0.92. The list shows a part of the results.
Experiment: chemical genetic growth profiling, strain panel (AID 1159580);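 further: tested at 20 µM; growth read once vehicle control cultures reached saturation at 30 °C; 1 = growth at the plate median or of vehicle wells; lower values mean less growth of the strain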
Details: S. cerevisiae deletion strains, growth OD

Measured: normalized growth

COc1ccc(C2C(=O)c3ccccc3C2=O)cc1
inactive: locus YAL013W, strain DEP1, hits give low values 0.997 | locus YAL021C, strain ccr4, hits give low values 1.01 | locus YAL026C, strain drs2, hits give low values 0.983 | locus YAL030W, strain snc1, hits give low values 1 | locus YBL061C, strain skt5, hits give low values 1.01 | locus YBR009C, strain hhf1, hits give low values 0.998 | locus YBR021W, strain FUR4, hits give low values 1.01 | locus YBR023C, strain chs3, hits give low values 1.01 | locus YBR171W, strain sec66, hits give low values 0.978 | locus YBR229C, strain ROT2, hits give low values 1 | locus YBR231C, strain swc5, hits give low values 1.02 | locus YBR279W, strain paf1, hits give low values 1.01 | locus YCL011C, strain gbp2, hits give low values 0.979 | locus YCL016C, strain dcc1, hits give low values 1.03 | locus YCL029C, strain bik1, hits give low values 0.983 | locus YCL069W, strain vba3, hits give low values 0.986 | locus YCR088W, strain abp1, hits give low values 0.999 | locus YDL005C, strain med2, hits give low values 1.02 | locus YDL035C, strain GPR1, hits give low values 1.01 | locus YDL040C, strain nat1, hits give low values 1.02 | locus YDL074C, strain BRE1, hits give low values 0.994 | locus YDL101C, strain DUN1, hits give low values 1 | locus YDL185W, strain tfp1, hits give low values 0.921 | locus YDL192W, strain arf1, hits give low values 0.988 | locus YDR001C, strain nth1, hits give low values 0.964 | locus YDR069C, strain doa4, hits give low values 1.01 | locus YDR101C, strain arx1, hits give low values 1.03 | locus YDR137W, strain rgp1, hits give low values 0.978 | locus YDR150W, strain NUM1, hits give low values 0.988 | locus YDR159W, strain sac3, hits give low values 1.01 | locus YDR162C, strain NBP2, hits give low values 1.02 | locus YDR195W, strain ref2 1.09 | locus YDR297W, strain sur2, hits give low values 0.993 | locus YDR318W, strain mcm21, hits give low values 0.993 | locus YDR334W, strain swr1, hits give low values 0.983 | locus YDR335W, strain msn5, hits give low values 1.02 | locus YDR388W, hits give low values 1.01 | locus YDR392W, strain spt3, hits give low values 1.02 | locus YDR502C, strain sam2, hits give low values 0.998 | locus YEL003W, strain gim4, hits give low values 0.993 | locus YEL037C, strain rad23, hits give low values 0.994 | locus YEL061C, strain CIN8 (second series), hits give low values 0.975 | locus YEL061C, strain CIN8, hits give low values 0.98 | locus YER015W, strain faa2, hits give low values 1.01 | locus YER016W, strain bim1, hits give low values 0.995 | locus YER110C, hits give low values 0.985 | locus YER111C, strain swi4, hits give low values 0.994 | locus YER155C, strain BEM2 (second series), hits give low values 0.993 | locus YER155C, strain BEM2, hits give low values 0.998 | locus YER167W, strain BCK2, hits give low values 1 | locus YFR010W, strain ubp6, hits give low values 1.02 | locus YGL078C, strain dbp3, hits give low values 0.99 | locus YGL086W, strain mad1, hits give low values 1.01 | locus YGL167C, strain pmr1, hits give low values 1 | locus YGL173C, strain kem1, hits give low values 1.02 | locus YGL227W, strain vid30, hits give low values 0.974 | locus YGL240W, strain doc1, hits give low values 1.02 | locus YGL248W, strain PDE1, hits give low values 1 | locus YGL253W, strain hxk2, hits give low values 1.01 | locus YGR078C, strain PAC10, hits give low values 0.998 | locus YGR135W, strain pre9, hits give low values 0.963 | locus YGR252W, strain gcn5, hits give low values 0.956 | locus YHR013C, strain ard1, hits give low values 1.02 | locus YHR027C, strain rpn1, hits give low values 1.01 | locus YHR030C, strain SLT2, hits give low values 0.977 and 0.898 | locus YHR079C, strain IRE1 (second series), hits give low values 0.991 | locus YHR079C, strain IRE1, hits give low values 0.857 | locus YHR094C, strain hxt1, hits give low values 0.999 | locus YHR129C, strain ARP1, hits give low values 1.01 | locus YHR142W, strain chs7, hits give low values 1.02 | locus YHR200W, strain rpn10, hits give low values 0.995 | locus YIL066C, strain RNR3, hits give low values 0.996 | locus YIL073C, strain SPO22, hits give low values 0.977 | locus YIL125W, strain kgd1, hits give low values 0.997 | locus YIR030C, strain dcg1, hits give low values 0.987 | locus YJL092W, strain hpr5, hits give low values 0.969 | locus YJL095W, strain BCK1 (second series), hits give low values 0.981 | locus YJL095W, strain BCK1, hits give low values 1 and 0.908 | locus YJL115W, strain asf1, hits give low values 0.998 | locus YJL129C, strain trk1, hits give low values 1.02 | locus YJL134W, strain LCB3, hits give low values 1 | locus YJL154C, strain vps35, hits give low values 0.99 | locus YJL164C, strain tpk1, hits give low values 0.999 | locus YJL166W, strain qcr8, hits give low values 1.01 | locus YJL168C, strain set2, hits give low values 1.02 | locus YJL187C, strain SWE1 (second series), hits give low values 0.998 | locus YJR043C, strain POL32, hits give low values 1
